Measurements published in the supplement of paper PMC11001985.

Target: HSP90AA1 (UniProt P07900)
Assay: lysine labeling ratio R10:1 (500 µM / 50 µM probe), SILAC-ABPP in living cells; higher = lower intrinsic lysine reactivity toward the probe, active = 2 or less
Conditions: HeLa, probe concentrations 500 vs 50 µM
Experimental: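 Living HeLa cells (SILAC light/heavy) in PBS at room temperature were labeled with 50 µM versus 500 µM of the lysine-reactive, reductant-cleavable probe OPA-S-S-alkyne (SILAC labeling time not stated). Probe-modified peptides were CuAAC-biotinylated, captured on neutravidin and eluted with DTT/IAA, then quantified by LC-MS/MS. R = median peptide ratio per lysine (500/50 µM), combined over 3 forward and 3 reverse SILAC replicates. Ratios are capped at 20; R < 2 = hyper-reactive.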

Measured: lysine labeling ratio R10:1

C#CCNC(=O)CCSSCCC(=O)NCCc1ccc(C=O)c(C=O)c1
inactive: lysine site: K58 3.2 | lysine site: K84 4.81 | lysine site: K458 2.96 | lysine site: K585 6.47 | lysine site: K632 5.33
active: lysine site: K457 0.935
